SKKanGAS inh = S. pyogenes SKKanGAS growth inhibitors in kanamycin, primary screen, streptokinase expression inhibitor project, SKKanGAS strain, BacTiter-Glo luminescence | 6 h | inhibition, % at 7.5 µM | actives 1.3% (n = 300,000) | AID 1662, 2009;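 active = mean replicate score, as percent of positive control median, at least 50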;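 also: strain carries kanamycin resistance gene driven by streptokinase promoter and grows in 40 µg/ml kanamycin; loss of luminescence reflects streptokinase promoter inhibition or plain growth inhibition; 0% = median of DMSO wells and 100% = positive control at its reference dose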
PP5 inh = PP5 phosphatase inhibitors, primary screen, biochemical, fluorescence; Serine/threonine-protein phosphatase 5 (Homo sapiens), P53041; purified PP5c, OMFP substrate fluorescence; inhibition, % at 6.7 µM; actives 0.18% (n = 320,000);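 active = inhibition above the campaign's mean inhibition across all tested compounds plus 3 SD, cut at about 9.5% in these data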;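 also: 0% = DMSO only and 100% = 100 µM cantharidin control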
PP1 inh = PP1-alpha phosphatase inhibitors, primary screen, counter-screen for PP5 inhibitor project, biochemical, fluorescence, OMFP substrate, single point. purified PP1alpha. AID 2235, 2010. Serine/threonine-protein phosphatase PP1-alpha catalytic subunit (Homo sapiens), P62136. inhibition, % at 6.7 µM. actives 0.9% (n = 320,000);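 active = inhibition above the mean inhibition of all tested compounds plus 3 SD, computed separately for each screening campaign, cut at about 15% in these data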
Target sequence (P62136 whole entry, looked up): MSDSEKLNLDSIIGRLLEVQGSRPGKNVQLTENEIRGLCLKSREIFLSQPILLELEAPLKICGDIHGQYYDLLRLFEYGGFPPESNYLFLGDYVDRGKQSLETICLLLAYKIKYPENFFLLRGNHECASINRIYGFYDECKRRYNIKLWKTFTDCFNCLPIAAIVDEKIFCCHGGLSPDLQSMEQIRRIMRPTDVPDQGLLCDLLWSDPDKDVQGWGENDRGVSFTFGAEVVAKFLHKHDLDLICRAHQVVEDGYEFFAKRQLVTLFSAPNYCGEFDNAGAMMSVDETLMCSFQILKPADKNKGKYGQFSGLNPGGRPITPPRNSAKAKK
IDE inh = human IDE inhibitors in live cells, primary screen, fluorescence polarization, HEK cells, FAbetaB substrate; Insulin-degrading enzyme (Homo sapiens), P14735; FAbetaB cleavage; inhibition, % at 5.59 µM; AID 434962, 2010; actives 0.41% (n = 320,000);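 active = percent inhibition above the average of all tested compounds plus 3 SD, set per screening campaign, cut at about 16% in these data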;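 also: IDE supplied by intact live HEK cells; FP after avidin binding of uncleaved biotin substrate so inhibition keeps polarization high; 0% = DMSO wells and 100% = 60 µM reference IDE inhibitor Ii1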
Exocytosis inh = LAMP-1 surface exposure blockers, TALL-104 cells – cell-based, flow cytometry, MLPCN library, primary screen. TALL-104 LAMP-1 surface exposure; cells stimulated with thapsigargin and PMA. inhibition, % at 10 µM. actives 0.66% (n = 360,000). AID 651702, 2012;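 active = inhibition above about 55%, limit read from the data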
IDE act = human IDE activators in live cells, primary screen, fluorescence polarization, HEK cells, FAbeta-B substrate; activation, % at 5.96 µM; actives 0.073% (n = 340,000); FAbeta-B cleavage; 0% vehicle, 100% cell-free pure enzyme wells;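 active = activation above the mean of all tested compounds plus 3 SD, set per screening campaign, cut at about 17% in these data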
PP1 confirm = PP1 phosphatase inhibitors, confirmation, biochemical, fluorescence, OMFP substrate, triplicate; shares compounds with PP1 inh; purified PP1alpha; inhibition, % at 6.7 µM; actives 52% (n = 1,900);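 active = mean PP1 inhibition above a set limit taken from the earlier primary screen, cut at about 15% in these data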
PP5 counter = PP5 phosphatase inhibition by PP1 hits, confirmation, counter-screen for PP1 inhibitor project, biochemical, fluorescence, triplicate | shares compounds with PP1 inh | purified PP5c, OMFP fluorescence | inhibition, % at 6.7 µM | actives 4% (n = 1,900);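 active = mean PP5 inhibition over triplicate wells above about 9.5% taken from the earlier PP1 screen, limit read from the data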
Active calls of the source: *; · = no result shown. A selection: hits, their analogues and other compounds. The true share with any hit is near 2.8%.

SMILES	SKKanGAS inh	PP5 inh	PP1 inh	IDE inh	Exocytosis inh	IDE act	PP1 confirm	PP5 counter
O=C(/C=C/c1ccccc1)NCCc1ccccc1	100*	0	35*	-2	-4	6	-1	-5
COc1ccc(N(C(=O)c2snc(C(N)=O)c2N)C(C(=O)NC2CCCC2)c2cccs2)cc1OC (stereo not given)	1	2	18*	13	-2	4	29*	1
CCC(C)Sc1cc(-c2nc3ccc(C)cn3c2NCc2ccccc2)ccc1OC (stereo not given)	74*	5	18*	-4	54	14	5	2
COc1ccccc1N=Nc1ccc(O)c2ncccc12	94*	7	19*	5	23	5	16*	5
COc1cccc(C2CC(c3cccs3)=NN2C(=O)CSc2nc3ccccc3s2)c1OC (stereo not given)	5	1	5	-3	-8	2	·	·
Cc1cccc(C)c1NC(=O)CNC(=O)c1ccc(NS(=O)(=O)c2ccc3[nH]c(=O)[nH]c3c2)cc1	-12	-1	93*	2	4	0	0	-3
COc1ccccc1CNS(=O)(=O)c1c(C)cc(C)cc1C	·	·	·	·	0	·	·	·
O=C(Nc1ccccc1)Nc1cnccn1	20	1	-3	0	0	4	·	·
C#CCOCCOCCOCCNc1nc(N2CCN(C(=O)CCCCCCCCCCNC(=O)[C@H](CCCCN)n3cc(C)nn3)CC2)nc(N2CCN(C(=O)CCCCCCCCCCNC(=O)[C@@H]([C@H](C)CC)n3cc(CCCCCN)nn3)CC2)n1	·	5	60*	4	-5	39*	28*	-1
CN(C)CCCN(C(=O)c1ccc(S(=O)(=O)N2CCc3ccccc32)cc1)c1nc2ccc(F)cc2s1	7	2	6	-4	43	2	·	·
COc1ccc(Oc2nc(-c3ccncc3)nc3ccccc23)cc1	1	-2	-2	-1	5	·	·	·
O=C1Nc2ccc(C(F)(F)F)cc2N2CCCC12 (stereo not given)	20	6	4	0	·	·	·	·
COc1cccc(C(=O)NCc2ccc(-c3nc4ccccc4s3)cc2)c1	3	-2	-1	2	1	5	·	·
O=C(NN1C(=O)/C(=C/c2cccs2)SC1=S)c1cccnc1	0	0	-3	2	5	·	·	·
O=c1[nH]n2c(=O)c3c([nH]c2c1N=Nc1cccc(C(F)(F)F)c1)CCCC3	28	1	26*	-9	-3	7	24*	0
COc1ccc(NC(=O)CC2C(=O)N(Cc3ccccc3)C(=S)N2CCN2CCOCC2)cc1 (stereo not given)	0	2	-4	0	-5	0	·	·
C[C@H](NC(=O)[C@@H]1CCCN1C(=O)[C@@H]1CCCN1C(=O)c1cccc2ccccc12)c1ccccc1	·	·	·	·	0	·	·	·
O=C(Nc1nnc(C2=COCCO2)o1)c1ccc([N+](=O)[O-])cc1	-3	2	1	6	-1	0	·	·
Oc1ccc(/C=N/Nc2ccc(Cl)nn2)c(O)c1O	1	2	18*	3	3	-3	38*	-6
CC(=O)Oc1ccc([C@@H]2COc3c(ccc4c3C=CC(C)(C)O4)C2)c(OC(C)=O)c1	9	3	-8	10	44	4	·	·
COC(=O)c1ccc(C2/C(=C(\O)c3ccc(OC)c(C)c3)C(=O)C(=O)N2c2cc(C)on2)cc1 (stereo not given)	17	2	19*	5	-1	9	16*	-6
O=c1nc(Nc2ccc([N+](=O)[O-])cc2)[nH]c(=O)[nH]1	0	-1	2	4	-12	1	·	·
COc1ccc(/C=N/N2C(=O)CSC2=S)cc1Br	9	-1	25*	3	4	-17	22*	1
O=C(CCCN1C(=O)/C(=C\c2ccccc2)SC1=S)Nc1ccc(O)cc1	-3	1	0	2	-1	·	·	·
CCOc1cc(Br)cc(/C=N/NC(=O)c2cccnc2)c1O	55*	2	22*	2	-8	-7	19*	-4
SMILES	SKKanGAS inh	PP5 inh	PP1 inh	IDE inh	Exocytosis inh	IDE act	PP1 confirm	PP5 counter
CCOC(=O)c1sc(-c2ccc(Cl)cc2Cl)nc1O	16	-2	21*	-4	-1	-3	21*	-4
COc1cc(SC)ccc1C(=O)N1CCN(S(=O)(=O)/C=C/c2ccccc2)CC1	·	1	-2	-4	-2	2	·	·
COc1ccc2cc3c(N)nn(C(=O)Cc4ccc(Cl)cc4)c3nc2c1	7	1	21*	-1	-1	4	12	-4
O=C(c1cccs1)N1CCc2c([nH]c3ccccc23)C1c1ccccn1 (stereo not given)	6	5	1	2	10	4	·	·
CCC(=O)N1CCC1(C)C(=O)Nc1ccc(C)c(C)c1 (stereo not given)	·	·	·	·	1	·	·	·
Cc1nc(N2CCc3ccccc3C2)[nH]c(=O)c1Cc1ccccc1	22	3	0	2	0	5	·	·
CCOC(=O)c1cc(S(=O)(=O)N2CCN(C3CCCCC3)CC2)cn1C	-3	3	0	2	-7	2	·	·
C#CCOCCOCCOCCNc1nc(N2CCN(C(=O)CCCCCCCCCCNC(=O)Cn3cc(CCCCCN)nn3)CC2)nc(N2CCN(C(=O)CCCCCCCCCCNC(=O)[C@H](CO)n3cc(CCCCCN)nn3)CC2)n1	·	0	35*	4	7	9	15	-2

Source: PubChem BioAssay
